EPAC2 ag = agonists of human EPAC2 (RAPGEF4) | Q8WZA2 | EPAC2 activation, biochemical qHTS; response scale: 100% = 6.5 mM cAMP response | Potency, µM (titrated, usually from 154 µM), for the others: at the highest dose activation, most hits filed as activators | 360,000 tested, 0.079% active; also: potency is read from the fitted curve at half-maximal effect; nearly all actives have a fitted effect of over 50% in size
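Guanine nucleotide exchange by EPAC2 is measured as reduced fluorescence of BODIPY-GDP once it is released from 250 nM Rap1B. Plates are read kinetically for 30 min at room temperature; results are scaled to 6.5 mM cAMP.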
EPAC2 antagonist = antagonists of human EPAC2; 360,000 tested, 0.18% active; EPAC2 GEF exchange of Rap1B-BODIPY-GDP, fluorescence; Potency, µM (top dose mostly 114 µM), inactives show at the top dose activity, negative = inhibition, usual class: inhibitors; also: potency is read from the fitted curve at half-maximal effect; % is scaled to controls: 0 for no effect and ±100 for the full control effect; nearly all actives have a fitted effect of over 45% in size
EPAC1 antagonist = antagonists of human EPAC1; O95398; EPAC1 GEF assay, Rap1b-BODIPY-GDP exchange fluorescence; Potency, µM (titrated, usually from 115 µM), without a hit: at the top dose activity change, negative = inhibition, usual class: inhibitors; 360,000 tested, 0.14% active; AID 720709;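 also: potency is read from the fitted curve at half-maximal effect; plate controls were vehicle for no effect and positive control for full effect; nearly all actives have a fitted effect of over 50% in size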
Target sequence (O95398 whole entry, looked up): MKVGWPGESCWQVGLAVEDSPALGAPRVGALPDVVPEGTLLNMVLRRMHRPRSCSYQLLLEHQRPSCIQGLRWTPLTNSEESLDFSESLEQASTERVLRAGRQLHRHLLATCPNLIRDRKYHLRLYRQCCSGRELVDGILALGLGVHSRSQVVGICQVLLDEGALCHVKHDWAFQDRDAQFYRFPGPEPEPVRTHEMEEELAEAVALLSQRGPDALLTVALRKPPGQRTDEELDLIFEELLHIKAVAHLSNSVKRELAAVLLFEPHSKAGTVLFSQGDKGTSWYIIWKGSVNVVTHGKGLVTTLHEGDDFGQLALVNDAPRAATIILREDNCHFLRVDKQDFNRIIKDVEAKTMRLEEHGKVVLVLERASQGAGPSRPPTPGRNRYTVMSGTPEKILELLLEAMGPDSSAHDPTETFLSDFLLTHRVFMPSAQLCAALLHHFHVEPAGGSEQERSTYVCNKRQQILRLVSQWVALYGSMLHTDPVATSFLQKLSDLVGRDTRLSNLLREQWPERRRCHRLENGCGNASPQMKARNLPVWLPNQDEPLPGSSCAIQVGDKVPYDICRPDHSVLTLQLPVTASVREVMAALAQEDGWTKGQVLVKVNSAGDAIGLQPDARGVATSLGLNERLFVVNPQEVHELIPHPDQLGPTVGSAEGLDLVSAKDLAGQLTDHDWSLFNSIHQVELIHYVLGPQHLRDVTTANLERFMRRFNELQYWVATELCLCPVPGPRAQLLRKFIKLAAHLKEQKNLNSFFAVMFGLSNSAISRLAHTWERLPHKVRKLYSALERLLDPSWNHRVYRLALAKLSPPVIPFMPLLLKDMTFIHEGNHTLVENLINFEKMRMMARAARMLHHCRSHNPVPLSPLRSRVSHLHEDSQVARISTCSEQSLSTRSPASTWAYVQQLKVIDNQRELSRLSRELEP
KCNH2 3.1 block = inhibitors of human KCNH2 3.1 potassium channel isoform; U2OS KCNH2 3.1, thallium flux FluxOr; stronger effect = lower value; activity change, % (tested at about 1.8 µM); 340,000 tested, 0.95% active; AID 720553;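 active = maximum activity change below -70%; inconclusive = maximum activity change from -70% to -50%; inactive = maximum activity change above -50%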;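 also: thallium influx rate constant from kinetic fluorescence after stimulation buffer; % is scaled to controls: 0 for no effect and ±100 for the full control effect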
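Channel expression came from 3.1 mutant virus (1.77 x 10^8 /mL) applied to suspended U2OS cells for 4 h. Flux was tracked with FluxOr dye plus Red40 quencher, and kinetic rate constants normalized to controls.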
EPAC1 ag = EPAC1 (human) agonism | O95398 | EPAC1 agonist qHTS, biochemical assay; response scale: 100% = response to 6.5 mM cAMP | Potency, µM (highest dose often 154 µM), for the others: at the highest dose activation, most hits filed as activators | 360,000 tested, 0.073% active; also: potency is read from the fitted curve at half-maximal effect; nearly all actives have a fitted effect of over 60% in size
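Compounds were pinned as a concentration titration into mixtures of EPAC1 (100 nM), BODIPY-GDP-loaded Rap1B (250 nM) and GDP (50 uM). After 5 min at room temperature, fluorescence was followed for 30 min; activity was scaled to 6.5 mM cAMP.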
hERG WT inh = blocks the wildtype human KCNH2 potassium channel | 340,000 tested, 0.37% active | U2OS, BacMam KCNH2, thallium flux FluxOr; stronger effect = lower value | AID 720551 | activity change, % at 1.84 µM;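 active = maximum activity change below -70%; inconclusive = maximum activity change between -70% and -50%; inactive = maximum activity change above -50%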; also: % is scaled to controls: 0 for no effect and ±100 for the full control effect
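U2OS cells were transduced with wild-type KCNH2 virus (2.03 x 10^8 / mL) for 4 h at room temperature, then cultured overnight at 37 C. Thallium flux was read with FluxOr dye. Rate constants were normalized to DMSO controls.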
Active calls of the source: *; ? = inconclusive; / = no result shown; [ ] = dose if it differs, or a comment. Shown are actives, neighbours in structure and some others; about 1.4% of the full set was active somewhere. Unless noted, calls follow the shape of the dose curve; as a rule, active = well fitted curve in the direction sought with a large enough effect; inconclusive = small, poorly fitted or top-dose-only effect, or another doubt; inactive = no such curve, though single readings can be large; an effect the other way counts as inactive or inconclusive.

SMILES | EPAC2 ag | EPAC2 antagonist | EPAC1 antagonist | KCNH2 3.1 block | EPAC1 ag | hERG WT inh
CCN(CC)CCNCC(O)(c1ccc(Cl)cc1)c1ccc(Cl)cc1 | 12.3% | 11.7% | -8.6% | -91.1* | 0.7% | ?
c1ccc(CCCCc2ccccn2)cc1 | 8.0% | -24.4% | 2.5% | 3.9 | -1.9% | 1.8
COc1ccc(CCc2nnc(CCC(=O)N(C)Cc3ccncc3C)o2)cc1 | 4.4% | 0.4% | 4.7% | -72.0* | 6.9% | 0.8
Cc1nn(C)c(C)c1CNC(=O)c1cc2n(n1)C(C(F)(F)F)CC(c1cccs1)N2 (stereo not given) | -12.5% | -1.1% | -4.4% | -2.4 | 3.2% | 1.5
COc1ccc(-n2nnnc2SCC(=O)c2ccc(O)c(O)c2)cc1 | 9.9% | -2.1% | 44.7µM* | 17.4 | 0.8% | -8.8
CC(=O)c1ccc2c(c1)C1C=CCC1C(c1ccncc1)N2 (stereo not given) | -5.2% | -0.3% | -13.3% | -4.1 | -1.5% | -18.4
COc1ccc(CC2=CC(=O)c3ccccc3C2=O)cc1 | 16.9% | 1.8% | -20.1% | -16.8 | 5.3% | -3.4
CCOC(=O)C1(CCc2ccccc2)CCN(Cc2c(O)cccc2OC)CC1 | 19.8% | -11.6% | 4.9% | 5.8 | 6.7% | -4.1
CCOC(=O)C1CCCN(C(=O)C2CCN(C(=O)Nc3ccccc3)CC2)C1 (stereo not given) | 2.0% | 5.7% | -8.9% | -7.1 | -1.9% | 0.0
O=C(CSc1nc2ccccc2c(=O)n1CCCN1CCOCC1)Nc1ccc(Br)cc1 | 5.2% | -6.7% | 17.6% | ? | 9.4% | 2.8
CCOCCCN(C(=O)CCC(=O)Nc1cc(C)on1)C(C(=O)NC(C)(C)C)c1ccccc1Cl (stereo not given) | 16.3% | 4.2% | -11.2% | -0.3 | -21.8% | 8.8
COc1ccc(-c2coc3cc(O[C@@H]4O[C@H](CO)[C@@H](O)[C@H](O)[C@H]4O)ccc3c2=O)cc1 | 5.3% | 0.1% | -9.9% | -151.3* | -7.7% | 2.2
CCOc1ccccc1CN1CCC(CO)(CCOc2ccccc2)CC1 | 8.6% | 11.9% | -9.0% | -49.7 | 1.6% | 41.4
O=C(CSc1nc(O)c(C2CCCCC2)c(=O)[nH]1)NCC1CCCO1 (stereo not given) | -1.0% | -2.9% | -3.3% | 2.0 | -2.0% | -4.0
O=[N+]([O-])c1ccc(CN2CCCCCC2)cc1 | -1.0% | 9.7% | -11.5% | -6.5 | -7.2% | 14.2
O=C(c1cccc(S(=O)(=O)N2CCc3ccccc32)c1)N1CCCC(C(F)(F)F)C1 (stereo not given) | 8.7% | -7.3% | -9.8% | 4.7 | -5.1% | 2.1
O=C(c1ccccn1)N1CCN(S(=O)(=O)c2ccccc2)CC1 | 1.4% | 2.0% | ? | -3.9 | 7.2% | -3.6
Cc1cccc(CC2CC(=O)N(CCc3ccc4c(c3)OCO4)C2=O)c1 (stereo not given) | 20.5% | 12.2% | -18.3% | 2.7 | 1.9% | -8.4
CCCCNC(=O)C1C(c2ccc(C(F)(F)F)cc2)=Nc2ccccc2N1C(=O)c1cccc2ccccc12 (stereo not given) | -17.0% | 4.2% | -26.7% | / | -18.6% | /
O=C(OCc1ccc([N+](=O)[O-])cc1)c1cc([N+](=O)[O-])ccc1N1CCOCC1 | 10.9% | -1.3% | -21.0% | -88.9* | -2.9% | -105.8*
O=C(NN=Cc1c(O)ccc2ccccc12)c1ccc2c(c1)OCO2 | 6.8% | -3.8% | -13.5% | -36.7 | 5.1% | -6.6
CCOC(=O)CN1C(=O)CN(c2ccc(C)cc2)C1=O | 2.0% | 10.7% | 4.9% | -9.0 | -10.2% | -3.5
O=C(O)CCN1C(=O)/C(=C\c2cccc(OCC(=O)Nc3ccc(Cl)cc3)c2)SC1=S | -2.3% | 14.7% | ? | -9.3 | ? | -7.9
Cc1cccc(-n2c(N)cc(=O)nc2SCC(=O)Nc2ccccc2)c1 | 4.1% | 2.3%[57.1 µM] | -4.8% | -178.9* | -2.6% | -143.7*
N=C1SC(c2ccccc2)C(=O)N1c1ncc(Cc2ccccc2Cl)s1 (stereo not given) | -0.5% | -2.1% | 70.8µM* | -46.6 | -10.7% | -15.8
SMILES | EPAC2 ag | EPAC2 antagonist | EPAC1 antagonist | KCNH2 3.1 block | EPAC1 ag | hERG WT inh
COc1ccccc1/C=C1\SC(=S)N(NS(=O)(=O)c2ccccc2)C1=O | -5.2% | ? | 56.2µM* | -28.2 | 4.9% | -7.2
CCCn1c(S(=O)(=O)O)nc2ccccc21 | 4.1% | 0.0% | 3.2% | 14.0 | 4.1% | -18.3
CC1(Cc2ccc(Cl)cc2)C(=O)Nc2ccc(-c3cccnc3)cc21 (stereo not given) | 11.7% | 50.1µM* | -6.6% | / | -2.1% | /
c1ccc(CNc2nc(NCCc3ccncc3)c3sccc3n2)cc1 | 9.3% | 9.0% | -0.2% | / | -8.0% | /
O=C(N/N=C/c1ccc(O)cc1)/C(=C/c1ccccc1)CCO | 8.9% | -1.8% | -19.6% | -88.2* | -6.1% | -3.4
COC(=O)c1cc(S(=O)(=O)N2CCN(c3ccccc3F)CC2)c[nH]1 | 1.3% | -8.2% | -7.4% | -78.7* | 11.2% | 7.7
O=C(O)c1ccc(CNC(=O)C23CC4CC(CC(C4)C2)C3)cc1 | 4.8% | 0.3% | 9.5% | 1.7 | 0.3% | 1.3
Cc1cc2ccccn2c1C(=O)c1ccc(Cl)c([N+](=O)[O-])c1 | 3.2% | 11.2µM* | -9.8% | 8.9 | 3.9% | 1.3
CCOc1ccc(CN2CCN(Cc3cccc4nonc34)CC2CCO)cc1 (stereo not given) | 5.5% | 3.3% | -13.8% | -115.7* | 6.7% | -76.7*
O=C1NN(c2ccccc2)C(=O)/C1=C/c1ccc(Sc2cccc3ccccc23)o1 | -13.4% | 4.8% | 56.2µM* | 1.1 | -5.0% | 2.5
Cc1ccc(CN2CCN(C(=O)C3CCCO3)CC2)cc1 (stereo not given) | 2.1% | -1.7% | 3.1% | -5.4 | 3.9% | -3.0
C#CCOc1nc(C)cc(C)c1S(=O)(=O)c1ccccc1C | 7.4% | 28.2µM* | 7.1% | 6.2 | 1.9% | 4.9
COc1ccc(C(=O)Nc2nc(-c3ccc([N+](=O)[O-])cc3)c(-c3ccc(OC)cc3)s2)cc1 | 100µM* | 136.1% | 457.3% | -14.0 | 112µM* | -20.9
O=C(CN1CCC(Cc2ccccc2)CC1)N1CCc2ccccc2C1 | 5.7% | 0.5% | -22.0% | -89.7* | 0.5% | -34.7
O=C(NC1(O)C(=O)c2ccccc2C1=O)c1ccc(C(F)(F)F)cc1 | 23.9% | ? | 35.5µM* | 10.7 | 0.8% | 1.4
COc1ccccc1NC(=O)C(C)OC(=O)CSCC(=O)Nc1ccc(C)cc1C (stereo not given) | 9.0% | -3.6% | -9.5% | -73.6* | 13.7% | -8.2
COCCNC(=O)c1cccc(OC2CCN(Cc3ccc(OC(F)F)cc3)CC2)c1 | 1.2% | -1.0% | -23.5% | -79.8* | -0.5% | 4.2
